# In PubChem BioAssay (NCATS):
# Records with an inconclusive call do not appear. Where a call stands in place of a potency, no number is given. Values without a mark were called inactive. Activity calls are given as the source filed them. Calls come from the whole dose curve; as a rule, active = well fitted cell-killing curve with a large enough effect; inconclusive = small, poorly fitted or top-dose-only effect, or effect the other way; inactive = no such curve, though single readings can be large or run the other way.
# Experiments:
# [1] = Viability qHTS for spleen associated tyrosine kinase inhibitor (SYKi) naive MV4-11 cells (AID 1963823); conditions: MV4-11 AML viability, CellTiter-Glo luminescence, 72 h; series mostly up to 45 µM; note: nearly all actives have a fitted effect of over 40% in size
# Outline: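 In this viability screen, compounds acted on SYK inhibitor naive MV4-11 cells for three days (72 hr, 37 C). Remaining viable cells were measured by CellTiter-Glo luminescence following a 10 min room-temperature development.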
# [2] = Viability qHTS for spleen associated tyrosine kinase inhibitor (SYKi) drug resistant MV4-11 cells (AID 1963824); conditions: SYKi-resistant MV4-11 viability, CellTiter-Glo, 72 h; series mostly up to 45 µM; note: nearly all actives have a fitted effect of over 35% in size
# Outline: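 SYK-inhibitor-resistant MV4-11 AML cells were seeded at 500 per well onto compound and cultured 72 hours (37 °C, 5% CO2). CellTiter-Glo was then added, and after 10 min at room temperature, luminescence gave viability.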
# Potency is the fitted concentration of half-maximal effect.
SMILES,Potency [1],Potency [2],viability (% of control) [1],"viability, % of control [2]"
CC1=C(C(=O)OC2OC(COC3OC(CO)C(O)C(O)C3O)C(O)C(O)C2O)C(C)(C)CCC1 (stereo not given),inactive,inactive,,
COc1c2c(c(C)c3c1C(=O)OC3)OC1(C)CC(O)C34OC(OC)(CC(OC(C)=O)C3(C)C1C2)OC4(C)C (stereo not given),inactive,inactive,,
Nc1ncnc2c1c(-c1ccc(Oc3ccccc3)cc1)nn2[C@@H]1CCCNC1,0.206 µM (active),0.259 µM (active),,
COc1ccc(C(O)C(C)OC2OC(CO)C(O)C(O)C2O)cc1 (stereo not given),inactive,inactive,,
CN1CCN(C(=O)c2ccc3cc(CCNc4ncnc5ccc(C#N)cc45)ccc3c2)CC1,0.92 µM (active),0.461 µM (active),,
C=C[C@H]1[C@H](O[C@@H]2O[C@H](CO)[C@@H](O)[C@H](O)[C@H]2O)OC=C(C(=O)OC)[C@H]1CC(=O)O,inactive,inactive,,
O=C(OC[C@H]1O[C@H](O[C@H]2CO[C@H](CO)[C@@H](O)[C@@H]2O)[C@H](O)[C@@H](O)[C@H]1O)c1ccccc1,inactive,inactive,,
CC1=C(CCC(C)O[C@@H]2O[C@H](CO)[C@@H](O)[C@H](O)[C@H]2O)C(C)(C)CC(O)C1 (stereo not given in full),inactive,inactive,,
c1cc(CN2CCCCC2)cc(OCCCNc2nc3ccccc3s2)c1,15 µM (active),21.1 µM (active),,
CC1=C(CC/C(C)=C/C(=O)O)[C@@]2(C)CCCC(C)(C)C2CC1=O (stereo not given in full),inactive,inactive,,
CSc1ccc2c(c1)C(N1CCN(C)CC1)Cc1ccccc1S2 (stereo not given),11.9 µM (active),26.6 µM (active),,
CC(N)C1CCC(C(=O)Nc2ccncc2)CC1 (stereo not given),inactive,inactive,,
C=C(C)C(=O)O[C@H]1C[C@@](C)(O)C(=O)CC(O)/C(C)=C\[C@H]2OC(=O)C(=C)[C@H]12 (stereo not given in full),1.61 µM (active),2.02 µM (active),,
CC(C)CC1NC(=O)C2CC3(O)c4ccccc4NC3N2C1=O (stereo not given),inactive,inactive,,
CC(=O)OC[C@]12[C@H](OC(C)=O)C(=O)[C@@H]3[C@@H](O)[C@@]14O[C@@]3(C)COC(=O)c1cccnc1[C@@H](C)[C@H](C)C(=O)O[C@@H]([C@H](O)[C@@H]2OC(C)=O)[C@]4(C)O,1.72 µM (active),3.43 µM (active),,
CC(=O)N[C@@H](CCCCN)C(=O)N(C)[C@@H](CC(C)C)C(=O)N[C@H](C(=O)N(C)[C@@H](Cc1ccccc1)C(=O)N[C@H](Cc1ccccc1)C(N)=O)C(C)C,,,93.5% [at 4.97 µM],103% [at 4.97 µM]
CC1CCC2(C)C(CC(O)C(O)C23CO3)C1(C)CCC1=CC(O)OC1=O (stereo not given),inactive,inactive,,
CNc1nc(-c2ccc3c(N)n[nH]c3c2)cc(N2CC(C(=O)NC3CCCCC3)CCC2C)n1 (stereo not given),2.31 µM (active),4.61 µM (active),,
C[C@@H]1O[C@@H](O[C@H]2[C@@H](OC(=O)[C@]34CCC(C)(C)CC3C3=CCC5[C@@]6(C)C[C@H](O)[C@H](O[C@@H]7O[C@H](C(=O)O)[C@@H](O)[C@H](O)[C@H]7O)[C@@](C)(C(=O)O)C6CC[C@@]5(C)[C@]3(C)CC4)OC[C@H](O)[C@@H]2O)[C@H](O)[C@H](O)[C@H]1O[C@@H]1OC[C@@H](O)[C@H](O)[C@H]1O (stereo not given in full),,,77.1% [at 9.25 µM],74.1% [at 9.25 µM]
CC1(C)C=Cc2c(ccc3c2N=C2C(C)(C)[C@@H]4C[C@]56CCCN5C(=O)[C@@]4(C[C@]23O)NC6=O)O1,inactive,inactive,,
CC1(C)CC[C@]2(C(=O)O[C@@H]3O[C@H](CO)[C@@H](O)[C@H](O)[C@H]3O)CC[C@]3(C)C(=CCC4[C@@]5(C)CC[C@H](OC6OC(C(=O)O)C(OC7OC(CO)C(O)C(O)C7O)C(O)C6O)C(C)(C)C5CC[C@]43C)C2C1 (stereo not given in full),,,86.6% [at 9.25 µM],91.6% [at 9.25 µM]
N#CCC(C1CCCC1)n1cc(-c2ncnc3[nH]ccc23)cn1 (stereo not given),10.3 µM (active),10.3 µM (active),,
CCNc1nc2c(ncn2[C@H]2C[C@H](O)[C@@H](CO)O2)c(=O)[nH]1,inactive,inactive,,
COC(=O)C1=CO[C@@H](O[C@@H]2O[C@H](CO)[C@@H](O)[C@H](O)[C@H]2O)[C@@H]2[C@@H](C)[C@@H](O)C[C@H]12,inactive,inactive,,
CC1(C)OC(=O)C(OCC2CC2)=C1c1ccc(S(C)(=O)=O)cc1,inactive,inactive,,
